Rows were chosen to be rich in hits. Some 2% of all compounds tested hit in one or more screens of this group.
GALR2 ag = GALR2 receptor agonists, primary screen, cell-based | Galanin receptor type 2 (Homo sapiens), O43603 | 140,000 tested, 0.48% active | AID 803, 2007 | activation, % (test concentration not listed) | GALR2-expressing cells, agonist activation read-out; in the data active means activation above about 5%, passing the limit was not always enough;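 further: 0% = vehicle buffer wells and 100% = reference agonist at full effect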
PLAP act = PLAP enzyme activators, biochemical, luminescence, HTS. Alkaline phosphatase, placental type (Homo sapiens), P05187. purified PLAP enzyme, luminescent substrate read-out; active compounds read high. activation fold at 20 µM. 96,000 tested, 1.2% active; in the data active means activation fold above about 2
Target sequence (P05187 whole entry, looked up): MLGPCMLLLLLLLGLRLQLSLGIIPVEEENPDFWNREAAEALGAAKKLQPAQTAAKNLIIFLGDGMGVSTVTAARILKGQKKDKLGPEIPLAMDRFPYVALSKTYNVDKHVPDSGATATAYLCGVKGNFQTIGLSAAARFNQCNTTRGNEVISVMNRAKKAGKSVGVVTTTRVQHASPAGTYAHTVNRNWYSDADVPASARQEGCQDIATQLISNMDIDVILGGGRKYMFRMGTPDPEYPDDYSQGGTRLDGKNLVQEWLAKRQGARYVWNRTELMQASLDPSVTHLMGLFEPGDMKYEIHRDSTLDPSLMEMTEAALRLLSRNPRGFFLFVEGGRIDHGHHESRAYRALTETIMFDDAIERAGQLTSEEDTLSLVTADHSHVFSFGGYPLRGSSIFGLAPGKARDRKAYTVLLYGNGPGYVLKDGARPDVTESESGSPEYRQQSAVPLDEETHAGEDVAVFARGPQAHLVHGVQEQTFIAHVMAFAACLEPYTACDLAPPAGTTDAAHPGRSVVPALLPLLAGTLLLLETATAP
GALR2 blocker = GALR2 antagonists in receptor-expressing cells, primary screen; 140,000 tested, 0.39% active; antagonist mode; Galanin receptor type 2 (Homo sapiens), O43603; inhibition, % at 4 µM;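 further: cells stimulated with galanin 1-16 at roughly its EC80; 0% = agonist challenge control and 100% = basal control without agonist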
S1P2 antag = human S1P2 receptor antagonists, primary screen, cell-based; 97,000 tested, 0.21% active; inhibition, % at 5 µM; cell-based S1P2 antagonist assay, inhibition at 5 uM; Sphingosine 1-phosphate receptor 2 (Homo sapiens), O95136; in the data active means inhibition above about 45%;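 further: CRE beta-lactamase reporter cells expressing human S1P2 stimulated with S1P; 0% = agonist at EC80 alone and 100% = agonist plus reference antagonist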
S1P2 ag = S1P2 receptor agonists, primary screen, cell-based; 97,000 tested, 0.46% active; AID 729, 2007; S1P2-expressing cell line, agonist reporter read-out; activation, % at 4.5 µM; in the data active means activation above about 16%;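 further: 0% = vehicle low control and 100% = maximal reference agonist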
GALR2 agon conf = GALR2 agonists, retest of hits, confirmation, cell-based; activation, % at 5.6 µM; AID 864, 2007; shares compounds with GALR2 ag; 460 tested, 10% active; GALR2-expressing cells, agonist activation; in the data active means activation above about 8.4%;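 further: 0% = buffer-only vehicle wells and 100% = full reference agonist response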
BLA act counter = activators of NFAT-driven beta-lactamase reporter, confirmation, counter-screen for GALR2 agonist project, CHO NFAT-bla cells, FRET readout; activation, % at 5.6 µM; 460 tested, 10% active; beta-lactamase FRET activation; shares compounds with GALR2 ag;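 active means activation above the screen-wide mean activation plus 3 SD, cut at about 8% in these data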;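 further: 0% = DMSO with PBS wells and 100% = thapsigargin positive control wells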
GALR2 ant conf = GALR2 antagonists, retest of hits, confirmation, cell-based | inhibition, % at 4 µM | shares compounds with GALR2 blocker | GALR2-expressing cells, antagonist mode, inhibition | 480 tested, 60% active;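 further: cells stimulated with galanin at about its EC80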
BLA inhib ctr = inhibitors of NFAT-driven beta-lactamase reporter, confirmation, counter-screen for GALR2 antagonist project, CHO NFAT-bla cells, FRET readout | 480 tested, 36% active | shares compounds with GALR2 blocker | thapsigargin-stimulated | inhibition, % at 4.2 µM;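 active means inhibition above the mean inhibition across tested compounds plus 3 SD, cut at about 27% in these data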;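 further: 0% = 500 nM thapsigargin stimulated wells and 100% = unstimulated BSA only wells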
* hit, by the source's call; / = not tested or not shown; ! = not confirmed by another sample. Unless noted, no stated cut-off is given here; in the data, active means inhibition above about 27%; inactive means the rest.

SMILES | GALR2 ag | PLAP act | GALR2 blocker | S1P2 antag | S1P2 ag | others
Cc1cccc(C(=O)Nc2ccc(Cl)cc2C(=O)c2ccccc2)c1 | 1.0 | 1.3 | -8.3 | 6.3 | -3.0
Cn1cccc1/C=C1/C(=O)NC(=O)N(Cc2ccccc2)C1=O | -0.3 | / | 28.6* | / | / | GALR2 ant conf=36.1*;BLA inhib ctr=65.5*
O=C1NC(=O)C(CCc2ccncc2)(Cc2ccc3c(c2)OCO3)C(=O)N1CCc1ccccc1 (stereo not given) | -0.3 | 1.7 | -1.0 | 21.5 | -2.6
O=CC(Cl)P(=O)(N1CCCCC1)N1CCCCC1 (stereo not given) | 0.0 | 1.1 | -1.4 | -3.7 | -6.1
Cc1c2ccncc2c(C)c2c1[nH]c1ccccc12 | 11.9* | / | 0.9 | / | / | GALR2 agon conf=12.6*;BLA act counter=3.5
CSCCC(N=Cc1c(O)n(-c2ccc(F)cc2)c(=O)[nH]c1=O)C(=O)OC(C)(C)C (stereo not given) | -1.8 | 1.5 | -6.0 | -11.4 | -3.9
Brc1ccc(CN2CCNCC2)s1 | -2.9 | 0.8 | -8.5 | 3.1 | -4.9
CCOC(=O)c1c(N)n(CCN2CCCCC2)c2nc3ccccc3nc12 | 0.6 | 1.7 | -5.9 | 4.0 | 2.2
COCCNC(=O)c1c(N)n(Cc2ccco2)c2nc3ccccc3nc12 | 3.6 | 1.4 | -0.1 | -17.3 | 10.2
O=c1cc(C(F)(F)F)c2cc3c4c(c2o1)CCCN4CCC3 | 8.8 | 0.9 | 36.1* | 36.5 | -3.9 | GALR2 agon conf=1.8;BLA act counter=-1.4;GALR2 ant conf=32.1*;BLA inhib ctr=43.7*
COc1ccc(C[C@@H]2c3cc(O)c(OC)cc3CCN2C)cc1O | -1.1 | / | 1.8 | / | /
CC(C)(C)OC(=O)c1c(N)n(Cc2ccco2)c2nc3ccccc3nc12 | 7.3 | 2.1* | 1.6 | -32.5 | 8.6
CC12CCC3C(CC=C4CC(O)CCC43C)C1C/C(=C\c1cccc(F)c1)C2=O (stereo not given) | -0.2 | / | -11.3 | / | /
CCC(C)OC(=O)c1c(N)n(Cc2cccs2)c2nc3ccccc3nc12 (stereo not given) | 1.8 | 1 | 6.0 | -10.1 | -1.6
CCOP(=O)(OCC)C(NC(C)=O)C(Cl)(Cl)Cl (stereo not given) | -3.0 | 1 | -1.8 | -12.0 | -6.8
CCCCOC(=O)C1=C(N)OC2=C(C(=O)CCC2)[C@]12C(=O)Nc1ccccc12 | 0.5 | 1.4 | 0.1 | -3.5 | -1.1
C=CCN1C(=O)NC(=O)/C(=C/c2cccn2C)C1=O | -0.7 | 1 | 10.2 | -0.5 | -3.2
Nc1c(C(=O)NCCc2ccccc2)c2nc3ccccc3nc2n1CCN1CCOCC1 | 25.3* | 1.7 | -12.5 | -27.9 | 31.3*
CCC(C)NC(=O)c1c(N)n(CCCOC)c2nc3ccccc3nc12 (stereo not given) | 15.8* | 2* | -9.5 | -69.0 | 24.7*
COc1ccc(C(C)=O)cc1CC(C(=O)c1ccc(F)cc1)N(C)C (stereo not given) | -0.2 | / | 0.8 | / | /
Nc1c(C(=O)NCCN2CCOCC2)c2nc3ccccc3nc2n1Cc1ccco1 | 0.8 | 1.5 | -13.4 | 12.7 | 7.3
C=CCn1c(O)c(C(CC)=NCCc2ccccc2)c(=O)[nH]c1=O | 11.8* | 0.8 | -13.2 | -6.4 | -2.6 | GALR2 agon conf=0.4;BLA act counter=1.0
CCC(C)NC(=O)c1c(N)n(Cc2ccc3c(c2)OCO3)c2nc3ccccc3nc12 (stereo not given) | 84.3* | 1.7 | -11.6 | -169.3 | 140.0*
COP(=S)(OC)SCN1C(=O)c2ccccc2C1=O | -1.3 | 0.9 | -6.3 | 17.0 | -7.1
COc1ccc(CCNC(=O)c2c(N)n(CCN3CCOCC3)c3nc4ccccc4nc23)cc1 | 7.2 | 1.6 | -6.0 | -23.6 | 26.9*
SMILES | GALR2 ag | PLAP act | GALR2 blocker | S1P2 antag | S1P2 ag | others
CCCCn1c(N)c(C(=O)NCCN2CCOCC2)c2nc3ccccc3nc21 | 3.4 | 2.3* | -4.2 | -17.4 | 2.2
CCN(CC)CCNCC(=O)Nc1ccc(Cl)cc1C(=O)c1ccccc1 | 1.0 | 2.6* | 2.4 | 1.9 | -1.8
COc1cc2c(cc1OC)-c1c(OC)c(OC)cc3c1[C@H](C2)[N+](C)(C)CC3 | -1.8 | / | 3.8 | / | /
CCC(C)NC(=O)c1c(N)n(CC2CCCO2)c2nc3ccccc3nc12 (stereo not given) | 3.3 | 2* | 3.9 | / | /
CN1C2CCC1/C(=C/c1ccccn1)C(=O)/C2=C\c1ccccn1 | -2.9 | / | 101.9* | / | / | GALR2 ant conf=102.4*;BLA inhib ctr=104.5*
CC(=O)N1CC(=O)Nc2ccc(Cl)cc2C1c1ccc(F)cc1 (stereo not given) | -1.1 | 1.2 | 14.7 | 10.3 | -2.6
O=Cc1c(C(=O)O)n(Cc2ccc(Cl)cc2)c2ccccc12 | -1.2 | / | 8.6 | / | /
CN[C@H]1C[C@H]2O[C@@](C)([C@H]1OC)n1c3ccccc3c3c4c(c5c6ccccc6n2c5c31)C(=O)NC4 | -3.7 | / | 104.1* | / | / | GALR2 ant conf=104.9*;BLA inhib ctr=108.5*
C=CCNC(=O)c1c(N)n(Cc2ccco2)c2nc3ccccc3nc12 | 6.4* | 1.1 | -19.4 | -14.6 | 17.8*
CC(C)CCNC(=O)c1c(N)n(CC2CCCO2)c2nc3ccccc3nc12 (stereo not given) | 31.6* | 2.1* | -11.0 | -61.7 | 40.0*
COc1cc2c3cc1Oc1cc(ccc1O)C[C@@H]1c4c(cc(OC)c(O)c4Oc4ccc(cc4)C[C@H]3N(C)CC2)CCN1C | 9.6* | / | -1.4 | / | / | GALR2 agon conf=12.2*;BLA act counter=1.1
CCCCCc1nc2c(c(=O)c3ccccc3n2C)c(=O)n1C1CCCCCC1 | 7.3* | / | -1.6 | / | /
OC(c1ccc(F)cc1)C(c1ccccc1)N1CCOCC1 (stereo not given) | -2.0 | 1 | -7.1 | -4.8 | -0.9
CC(NC1CCCCC1)C(O)C12CC3CC(CC(C3)C1)C2 (stereo not given) | 19.4* | 1.7 | 5.6 | -10.7 | -3.9 | GALR2 agon conf=-0.2;BLA act counter=-1.5
COC(=O)C[C@]1(C(=O)OC)CN(C#N)N(c2ccc(Cl)cc2)C12c1ccccc1-c1ccccc12 | -3.2 | / | 40.2* | 35.5 | -7.1 | GALR2 ant conf=43.7*;BLA inhib ctr=31.8*
O=c1[nH]c(=O)n(-c2ccc(F)cc2)c(O)c1C=Nc1ccccc1N1CCCC1 | -0.3 | 0.8 | -0.1 | 3.2 | -0.6
COCCNP(=O)(c1ccccc1)c1nc2ccccc2s1 (stereo not given) | 11.7* | 1 | -7.4 | 22.9 | 0.7 | GALR2 agon conf=-0.8;BLA act counter=-0.3
CC(=NCC1CCCO1)c1c(O)n(C)c(=O)n(C)c1=O (stereo not given) | -2.5 | 1 | -10.1 | 10.9 | -6.7
Cc1cccc(N2CCc3c2nc2ccccc2c3N)c1 | -2.9 | 0.5 | 30.8*! | 24.3 | -7.5 | GALR2 ant conf=35.5*;BLA inhib ctr=10.6

Compound activity as filed in PubChem.
